Assay results from PubChem BioAssay.
The source made the active and inactive calls. Cut-off read from the data, not from the text of the source: active = inhibition above about 28%; inactive = the rest.

Test: StAR promoter reporter inhibitors, counter-screen for LRH-1 inverse agonist project, cell-based, luminescence, high throughput (AID 651611)
Conditions: StAR promoter luciferase reporter counterscreen, at 3.6 µM, hits give high values

| SMILES | inhibition |
| --- | --- |
| COc1ccc(CC(=O)Nc2ccncc2Cl)cc1 | 7.9% (inactive) |
| N=c1sccn1CC(=O)Nc1ccc(S(N)(=O)=O)cc1 | 17.1% (inactive) |
| COc1ccc(NC(=O)CSC2=C(C#N)C(c3ccco3)C3=C(CCCC3=O)N2)c(OC)c1 (stereo not given) | 14% (inactive) |
| Cc1cc(NC(=O)c2ccc([N+](=O)[O-])o2)ccc1NC(=O)c1ccco1 | 1.92% (inactive) |
| CCOC(=O)c1c(NC(=O)/C=C/C(=O)O)sc(C)c1-c1ccc(Cl)cc1 | 6.09% (inactive) |
| CCc1ccc(N2C=C(C(=O)OC)C(c3ccc(OC)cc3)C(C#N)=C2N)cc1 (stereo not given) | 48.9% (active) |
| Cn1c2c(c(=O)n(C)c1=O)C(C(F)(F)F)(C(F)(F)F)N=C(CCC1CCCCC1)N2 | 29.6% (active) |
| CC(=O)N1CCN(c2ccccc2NC(=O)c2cc3ccccc3o2)CC1 | 9.44% (inactive) |
| CCc1c(O)nc(SCC(=O)Nc2ccccc2C)n(-c2ccc(C)cc2)c1=O | 14.4% (inactive) |
| c1ccc2c(c1)C1=NCCN1c1ccccc1-2 | 20% (inactive) |
| Cc1cc2ccccn2c1C(=O)c1ccc([N+](=O)[O-])o1 | 41% (active) |
| COc1cc(-c2cc(C(=O)NCc3ccc(S(N)(=O)=O)cc3)c3ccccc3n2)cc(OC)c1OC | 27.1% (inactive) |
| CCCn1c(=NC(=O)CCS(=O)(=O)c2ccccc2)sc2cc(S(N)(=O)=O)ccc21 | 1.11% (inactive) |
| CC(=O)C1=C(c2ccc(Br)cc2)C(=O)c2ccccc2C1=O | 74.3% (active) |
| Cc1cc(C)c2nc(-c3cccnc3)cc(C(=O)NC(C)c3cnn(C)c3C)c2c1 (stereo not given) | 10.3% (inactive) |
| COc1cc(C)c(C(=O)Oc2cc(C)c(C(=O)O)c(O)c2C)c(O)c1C | 14.9% (inactive) |
| COCCSc1ccccc1C(=O)NCc1ccc2c(c1)OCO2 | 6.49% (inactive) |
| Cc1ccc(NC(=O)CSc2nnc(CNC(=O)c3ccco3)n2C)c(C)c1 | 6.66% (inactive) |
| CC(=O)Nc1ccc(NC(=O)COC(=O)Cc2c[nH]c3ccccc23)cc1 | 18.8% (inactive) |
| COc1cccc(C(C)(O)c2nc(-c3cccc(C#N)c3)cs2)c1 (stereo not given) | 19.6% (inactive) |

| SMILES | inhibition |
| --- | --- |
| Cc1ccc(/C=C2\SC(=S)N(c3c(C)n(C)n(-c4ccccc4)c3=O)C2=O)cc1 | 9.85% (inactive) |
| COc1ccc(C2(C)NC(=O)N(CC(=O)NCCC3=CCCCC3)C2=O)cc1OC (stereo not given) | 7.18% (inactive) |
| CCOc1ccc(NC(=O)CSc2nnc(C(C)C)n2CC)cc1 | 0.92% (inactive) |
| COc1cc(NC(=O)Cn2ccsc2=N)c(C)cc1[N+](=O)[O-] | 11.8% (inactive) |
| O=C(C(Cl)c1ccccc1)N1CCOCC1 (stereo not given) | 5.9% (inactive) |
| COC(=O)Cc1sc(-c2ccccn2)nc1-c1ccccc1 | 11.6% (inactive) |
| CCCN(CC(=O)Nc1ccc(C(C)=O)cc1)CC(=O)Nc1ccccc1C | 1.27% (inactive) |
| CC(=O)Nc1cc(-c2cccnc2)cn2c(-c3ccc(F)cc3)cnc12 | 9.06% (inactive) |
| CC1CC(=Cc2ccc(N)cc2)C(=O)O1 (stereo not given) | -13.5% (inactive) |
| O=C(CN(Cc1ccccc1)C(=O)CCl)c1cccc(Br)c1 | 19% (inactive) |
| Cc1ccc(-c2nn3c(C)nnc3s2)cc1NC(=O)c1cccs1 | 17.1% (inactive) |
| O=C1C(=C(I)I)c2ccccc2-c2ccccc21 | 2.21% (inactive) |
| CCC(NC(=O)c1cc(COc2cc(C)c(Cl)c(C)c2)on1)c1ccncc1 (stereo not given) | 0.99% (inactive) |
| COc1ccc(-c2cc(C(F)F)n3ncc(C(=O)N4CCc5ccccc5C4)c3n2)cc1 | 17.2% (inactive) |
| Cc1cc(OCC(=O)NCc2cccnc2)c2c(C)c(C)c(=O)oc2c1 | 9.8% (inactive) |
| CCOc1ccc(NC(=O)CSc2nc3cccnc3n2CCOC)cc1 | 21.3% (inactive) |
| CCOc1ccc(NC(=O)COC(=O)c2ncc(Cl)c(Cl)c2Cl)cc1 | 21.6% (inactive) |
| COc1cc(-c2nc(C(=O)NCC3CCCO3)cc3c2[nH]c2ccccc23)cc(OC)c1OC (stereo not given) | 62.5% (active) |
| O=C(Nc1cc(Cl)ccc1-n1cncn1)c1ccc([N+](=O)[O-])o1 | 27% (inactive) |
| CCCCCCCCN1C(=O)[C@H](CC(=O)NCC23CC4CC(CC(C4)C2)C3)C[C@@]2(C(=O)OCC)CCCC=C12 | 22.3% (inactive) |
